Screens (PubChem)
Sampled rows, rich in hits. Any-hit rate of the full collection: about 4.8%.
SKKanGAS inh – S. pyogenes SKKanGAS growth inhibitors in kanamycin, primary screen, streptokinase expression inhibitor project, SKKanGAS strain, BacTiter-Glo luminescence; 6 h; inhibition, % at 7.5 µM; 300,000 tested, 1.3% active; AID 1662, 2009;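 active = mean replicate score, as percent of positive control median, at least 50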;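 note: strain carries kanamycin resistance gene driven by streptokinase promoter and grows in 40 µg/ml kanamycin; loss of luminescence reflects streptokinase promoter inhibition or plain growth inhibition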
NALP1 yeast inh – NALP1 inflammasome inhibitors in reconstituted yeast, colorimetric, S. cerevisiae, triplicate retest; inhibition, % at 10 µM; 280,000 tested, 0.61% active; AID 2071, 2009; S. cerevisiae NALP1/ASC/caspase-1 growth, X-gal OD620, 72 h; in the data active = inhibition mostly above about 24%, no sharp cut-off; inactive = mostly below about 32%
tim10-1 inh – growth inhibitors of tim10-1 mutant yeast, primary screen, luminescence, uHTS; S. cerevisiae tim10-1 ts strain growth, BacTiter-Glo, 24 h; inhibition, % at 20 µM; 330,000 tested, 2.2% active;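 active = inhibition of at least 40%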;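 note: mutant grown at 25 °C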
PfHsp90 yeast 2 – growth inhibition of PfHsp90-expressing yeast, primary screen, antimalarial PfHsp90 inhibitor project, S. cerevisiae, BacTiter-Glo luminescence, single point, set 2. 310,000 tested, 0.32% active. BacTiter-Glo ATP, 48 h; yeast lacking PDR1 and PDR3 efflux regulators. inhibition, % at 9.4 µM. AID 504621, 2011;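 active = every replicate shows inhibition above about 80%, whatever the replicate mean, limit read from the data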
TIM10 inh – growth inhibitors of isogenic TIM10 control yeast, primary screen, counter-screen for tim10-1 yeast inhibitor project, luminescence, uHTS; S. cerevisiae TIM10 strain growth, BacTiter-Glo luminescence, 24 h; inhibition, % at 10 µM; 330,000 tested, 1.4% active; AID 463195, 2010;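 active = inhibition of 40% or more at the single tested concentration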;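 note: wild-type TIM10 isogenic control strain grown at permissive 25 °C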
tim23-1 inh – growth inhibitors of tim23-1 mutant yeast, primary screen, luminescence, uHTS; 330,000 tested, 1.3% active; S. cerevisiae tim23-1 growth, BacTiter-Glo luminescence, 24 h; AID 463212, 2010; inhibition, % at 20 µM;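 active = growth inhibition of the mutant yeast at or above 50%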;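 note: temperature-sensitive mutant grown at 25 °C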
tim10-1 confirm – growth inhibitors of tim10-1 mutant yeast, confirmation, single concentration, luminescence, S. cerevisiae; AID 463213, 2010; S. cerevisiae tim10-1 ts strain growth, BacTiter-Glo, 24 h; inhibition, % at 20 µM; shares compounds with tim10-1 inh; 7,400 tested, 56% active;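 active = inhibition of yeast growth at or above a set limit in either of two repeat tests at 20 µM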;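 note: tim10-1 mutant grown at permissive 25 °C to find synthetic lethal compounds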
Of the large screens only hits and unclear results are named; the others gave an inactive call (follow-up assays come after a bar, where shown).

Cn1c(NCc2c(O)ccc3ccccc23)nc2ccccc21	tim10-1 inh 45 (no result: PfHsp90 yeast 2) | tim10-1 confirm 33
CCOCCOC(=O)c1cccc(NC(=O)OCC)c1	none
COc1ccccc1C(=O)NC(=O)Nc1c(C)cc(C)cc1C	tim10-1 inh 42 | tim10-1 confirm 40
CCOC(=O)c1c(C)n(-c2ccc(OC)cc2)c2c(C/C(C)=N/O)c(Br)c(OC)c(O)c12	none
CCCCCOCC1CC(C/C(C)=N/NC(N)=S)C(=O)O1 (stereo not given)	none
O=[N+]([O-])c1ccc2oc(C(O)c3cccc(Cl)c3)cc2c1 (stereo not given)	tim10-1 inh 44 | tim10-1 confirm 43
O=P(c1ccccc1)(c1ccccc1)N(c1ccccc1)c1ccccc1	none
N/C(=N\OC(=O)CCCc1ccccc1)c1ccc([N+](=O)[O-])cc1	tim10-1 inh 45.8 | tim10-1 confirm 52.3
O=C(c1cc(-c2ccc3c(c2)OCO3)on1)N1CCN(c2ccc(F)cc2)CC1	none
CCc1ccc(CNC(=O)CCCn2c(=O)c3cccn3c3cccnc32)cc1	tim10-1 inh 46.3 | tim10-1 confirm inactive
Cc1cc(=O)c2cc(Br)ccc2n1CC(=O)NCc1ccccc1	none (no result: NALP1 yeast inh)
COc1ccc(N2CCN(Cc3nc(N)nc(N4CCCc5ccccc54)n3)CC2)cc1	tim10-1 inh 40 | tim10-1 confirm inactive
Cn1nc(C(=O)NC2CCCCC2)c2c1-c1ccccc1SC2	none
COc1ccc(/C=C/C(=O)c2cc3cccc(OC)c3oc2=O)cc1	tim10-1 inh 42.5 | tim10-1 confirm inactive
CC(C)CC(=O)/C(=C/c1ccc(N(C)C)cc1)n1cncn1	none
Cc1nn(-c2ccccc2)c(Cl)c1C(=O)N1CCN(c2ncnc3c2cnn3-c2ccccc2)CC1	tim10-1 inh 41 | tim10-1 confirm 32
O=c1c2[nH]c3ccccc3c2nc2n1CCS2	none
COc1cccc(NC(=O)c2ccc(NS(=O)(=O)c3cccs3)cc2)c1	none (no result: SKKanGAS inh, NALP1 yeast inh, PfHsp90 yeast 2)
c1ccc(-c2cc3n(c2)CCc2ccccc2-3)cc1	tim10-1 inh 41.8 | tim10-1 confirm inactive
Oc1c(C(Nc2nc3ccccc3s2)c2ccco2)ccc2cccnc12 (stereo not given)	SKKanGAS inh 107.4, tim10-1 inh 43.1, PfHsp90 yeast 2 131.0 | tim10-1 confirm inactive
CN(C)CCCN(C(=O)c1ccc(S(=O)(=O)N2CCc3ccccc32)cc1)c1nc2ccc(Cl)cc2s1	tim10-1 inh 43.5 | tim10-1 confirm 34.2
COc1ccc(CN2C(=O)C(CC(C)C)Nc3ncnc(N4CCN(c5ccccc5)CC4)c32)cc1 (stereo not given)	tim10-1 inh 43 (no result: NALP1 yeast inh) | tim10-1 confirm inactive
COc1ccc([N+](=O)[O-])cc1NCc1ccccc1	tim10-1 inh 42.7 | tim10-1 confirm inactive
Cc1n[nH]c(=S)n1/N=C/c1cccc(OCc2ccccc2)c1	tim10-1 inh 41 | tim10-1 confirm inactive
Cc1ccc(CCN2CCN=C2N(C)C)cc1	none
Cc1cc2c(cc1C)C(c1cc(Br)ccc1F)CC(=O)N2 (stereo not given)	tim10-1 inh 45 | tim10-1 confirm inactive
COCCN(C(=O)C1CC1)c1nnc(-c2ccc(C)cc2)s1	none
Oc1ccc(CN2CCN(c3ccccc3)CC2)c2cccnc12	SKKanGAS inh 54.6, tim10-1 inh 66.3 | tim10-1 confirm inactive
C=CCc1cc(/C=N/NC(=O)CSc2nnc(CCCc3ccc(OC)cc3)o2)cc(OC)c1O	none
CC(C)C(=O)N1CCN(c2ccccc2NC(=O)Cc2ccc(Cl)cc2)CC1	none (no result: PfHsp90 yeast 2)
CC1CCCN(C(=O)Cn2c3ccccc3c3nc4n(c(=O)c32)CCS4)C1 (stereo not given)	none
Cc1cc(NS(=O)(=O)c2ccc(NC(=O)C(C)Oc3ccc(Cl)cc3)cc2)no1 (stereo not given)	none
